# Test results published in paper PMC7862700, “An all-to-all approach to the identification of sequence-specific readers for epigenetic DNA modifications on cytosine”.
# Tests used:
# Test in all cases: DAPPL (digital affinity profiling via proximity ligation, sequencing); 10 mM Tris-HCl pH 7.5, 50 mM NaCl, 1 mM DTT, 4% glycerol, room temperature, 30 min; GST-TFs on glutathione beads, 16-mer random dsDNA library, 0.1% formaldehyde crosslink after washing; high values mean tight binding
# Settings in all cases: protein: recombinant; tags: N-terminal GST; dsDNA, one strand shown
# FLI1 = target: T1, FLI1 (Homo sapiens, UniProt Q01543 1-452)
# T1 sequence: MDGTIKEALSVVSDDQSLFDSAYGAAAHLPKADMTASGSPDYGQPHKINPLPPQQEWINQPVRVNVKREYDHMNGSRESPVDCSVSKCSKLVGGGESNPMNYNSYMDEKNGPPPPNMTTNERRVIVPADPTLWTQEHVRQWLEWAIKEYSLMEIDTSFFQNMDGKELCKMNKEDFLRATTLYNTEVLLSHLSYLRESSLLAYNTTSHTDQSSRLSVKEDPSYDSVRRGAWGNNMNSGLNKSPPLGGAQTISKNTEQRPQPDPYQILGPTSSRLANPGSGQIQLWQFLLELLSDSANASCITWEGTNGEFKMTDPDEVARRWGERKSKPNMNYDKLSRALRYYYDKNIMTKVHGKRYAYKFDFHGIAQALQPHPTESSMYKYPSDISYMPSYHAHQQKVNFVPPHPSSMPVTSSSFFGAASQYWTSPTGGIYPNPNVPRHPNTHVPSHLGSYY
# Outline: (§1)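 Human transcription factors fused to GST were expressed in yeast, captured on glutathione beads, given DNA barcodes and pooled with a GST-only negative control. Pools were incubated with 200 nmole of a 16-mer random double-stranded DNA library in Tris/NaCl/DTT/glycerol buffer at room temperature for 30 min. They were then washed, crosslinked with 0.1% formaldehyde, proximity-ligated (BsaI/T4 ligase, 1 h, 37 °C), PCR-amplified and sequenced on an Illumina NextSeq500. Binding signal is each 6-mer's read frequency for a factor divided by its frequency for the GST control.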
# ELK1 = target: T2, ELK1 (Homo sapiens, UniProt P19419 1-428)
# T2 sequence: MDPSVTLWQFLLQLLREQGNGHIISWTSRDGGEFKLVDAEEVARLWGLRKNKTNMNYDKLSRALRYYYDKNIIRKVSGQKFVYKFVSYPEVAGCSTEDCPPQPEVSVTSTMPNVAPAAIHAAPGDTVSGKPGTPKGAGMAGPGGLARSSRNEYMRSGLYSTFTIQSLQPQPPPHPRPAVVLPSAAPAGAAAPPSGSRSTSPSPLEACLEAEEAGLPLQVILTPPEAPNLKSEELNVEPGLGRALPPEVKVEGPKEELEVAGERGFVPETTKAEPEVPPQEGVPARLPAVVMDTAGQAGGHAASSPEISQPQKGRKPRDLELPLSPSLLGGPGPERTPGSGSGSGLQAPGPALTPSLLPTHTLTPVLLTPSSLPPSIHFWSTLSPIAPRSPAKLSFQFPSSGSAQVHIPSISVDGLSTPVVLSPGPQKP
# Outline: as §1
# GABPA = target: T3, GABPA (Homo sapiens, UniProt Q06546 1-454)
# T3 sequence: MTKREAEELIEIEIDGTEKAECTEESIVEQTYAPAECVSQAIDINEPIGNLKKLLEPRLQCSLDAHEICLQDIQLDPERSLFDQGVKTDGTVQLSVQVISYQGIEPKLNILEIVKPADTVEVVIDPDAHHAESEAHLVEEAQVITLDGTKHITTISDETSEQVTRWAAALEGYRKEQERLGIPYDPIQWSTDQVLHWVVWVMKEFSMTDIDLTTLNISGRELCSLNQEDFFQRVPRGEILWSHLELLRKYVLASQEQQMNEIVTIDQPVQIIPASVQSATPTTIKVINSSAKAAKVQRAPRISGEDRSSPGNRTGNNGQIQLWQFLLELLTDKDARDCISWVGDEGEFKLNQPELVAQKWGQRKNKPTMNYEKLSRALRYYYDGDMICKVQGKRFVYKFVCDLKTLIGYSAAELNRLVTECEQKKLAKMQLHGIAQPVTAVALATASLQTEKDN
# Outline: as §1
# ERG = target: T4, ERG (Homo sapiens, UniProt P11308 1-479)
# T4 sequence: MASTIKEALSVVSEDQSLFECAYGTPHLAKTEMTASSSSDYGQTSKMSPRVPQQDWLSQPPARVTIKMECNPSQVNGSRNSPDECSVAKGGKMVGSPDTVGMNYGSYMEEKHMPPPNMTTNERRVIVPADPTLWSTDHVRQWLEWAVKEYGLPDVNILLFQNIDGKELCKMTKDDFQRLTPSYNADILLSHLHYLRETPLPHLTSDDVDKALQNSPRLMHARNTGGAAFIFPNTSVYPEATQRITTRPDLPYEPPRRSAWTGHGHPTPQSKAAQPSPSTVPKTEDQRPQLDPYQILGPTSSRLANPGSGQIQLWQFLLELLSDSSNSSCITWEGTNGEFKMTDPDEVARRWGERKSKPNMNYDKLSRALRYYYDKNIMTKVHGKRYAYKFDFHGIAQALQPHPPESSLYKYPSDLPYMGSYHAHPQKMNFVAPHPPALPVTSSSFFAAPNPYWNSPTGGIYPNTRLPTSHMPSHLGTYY
# Outline: as §1
# ELF1 = ELF1 (Homo sapiens, UniProt P32519 1-619)
# Outline: as §1
# EHF = target: T5, EHF (Homo sapiens, UniProt Q9NZC4 1-300)
# T5 sequence: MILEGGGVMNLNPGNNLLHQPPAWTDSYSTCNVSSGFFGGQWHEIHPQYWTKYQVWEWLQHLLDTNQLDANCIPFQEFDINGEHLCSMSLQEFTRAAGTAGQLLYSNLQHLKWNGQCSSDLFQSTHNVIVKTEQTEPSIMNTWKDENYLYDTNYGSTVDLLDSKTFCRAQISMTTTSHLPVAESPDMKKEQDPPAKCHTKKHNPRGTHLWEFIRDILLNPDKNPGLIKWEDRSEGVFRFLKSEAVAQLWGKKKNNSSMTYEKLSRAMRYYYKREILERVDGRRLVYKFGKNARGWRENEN
# Outline: as §1
# SPI1 = SPI1 (Homo sapiens, UniProt P17947 1-270)
# Outline: as §1
# SPIB = SPIB (Homo sapiens, UniProt Q01892 1-262)
# Outline: as §1
# ELK3 = target: T6, ELK3 (Homo sapiens, UniProt P41970 1-407)
# T6 sequence: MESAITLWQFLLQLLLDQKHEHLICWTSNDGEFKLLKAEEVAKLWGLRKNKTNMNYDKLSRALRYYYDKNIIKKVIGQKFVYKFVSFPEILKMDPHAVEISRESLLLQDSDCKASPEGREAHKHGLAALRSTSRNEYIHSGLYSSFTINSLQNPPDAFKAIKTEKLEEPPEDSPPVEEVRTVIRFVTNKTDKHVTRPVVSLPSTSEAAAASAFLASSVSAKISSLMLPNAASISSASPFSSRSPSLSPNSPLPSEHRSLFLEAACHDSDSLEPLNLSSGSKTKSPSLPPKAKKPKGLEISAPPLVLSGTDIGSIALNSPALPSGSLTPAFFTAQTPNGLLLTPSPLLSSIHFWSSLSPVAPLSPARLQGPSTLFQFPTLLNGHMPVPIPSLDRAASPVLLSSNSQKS
# Outline: as §1
# ELF1, sequence (P32519 whole entry): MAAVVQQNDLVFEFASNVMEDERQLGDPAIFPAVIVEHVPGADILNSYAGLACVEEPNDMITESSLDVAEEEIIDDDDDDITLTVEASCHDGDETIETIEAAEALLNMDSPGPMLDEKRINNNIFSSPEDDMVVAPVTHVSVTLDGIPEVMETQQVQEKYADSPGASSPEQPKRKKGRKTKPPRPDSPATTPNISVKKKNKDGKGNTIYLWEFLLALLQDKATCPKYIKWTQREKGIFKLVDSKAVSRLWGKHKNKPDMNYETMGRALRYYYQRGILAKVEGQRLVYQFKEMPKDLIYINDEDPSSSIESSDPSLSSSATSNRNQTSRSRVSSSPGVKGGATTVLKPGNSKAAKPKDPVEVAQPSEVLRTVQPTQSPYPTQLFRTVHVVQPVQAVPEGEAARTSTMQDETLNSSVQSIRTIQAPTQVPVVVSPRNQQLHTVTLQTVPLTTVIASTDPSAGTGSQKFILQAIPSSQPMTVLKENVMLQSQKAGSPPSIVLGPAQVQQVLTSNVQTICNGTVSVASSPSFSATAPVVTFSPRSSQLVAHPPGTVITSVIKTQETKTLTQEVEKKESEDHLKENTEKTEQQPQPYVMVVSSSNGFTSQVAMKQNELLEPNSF
# SPIB, sequence (Q01892 whole entry): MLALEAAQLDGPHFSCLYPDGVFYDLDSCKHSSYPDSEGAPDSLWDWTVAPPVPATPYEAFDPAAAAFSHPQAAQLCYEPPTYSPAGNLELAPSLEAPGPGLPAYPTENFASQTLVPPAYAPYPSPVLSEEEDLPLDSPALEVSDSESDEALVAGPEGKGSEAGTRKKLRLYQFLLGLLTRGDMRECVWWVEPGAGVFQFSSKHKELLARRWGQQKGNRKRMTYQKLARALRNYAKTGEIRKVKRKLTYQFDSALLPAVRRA
sequence,measurement,setting,value
ATGTTC,binding signal,FLI1,"1.19 fold enrichment (6-mer frequency, TF over GST control)"
same,binding signal,ELK1,"1.28 fold enrichment (6-mer frequency, TF over GST control)"
same,binding signal,GABPA,"1.18 fold enrichment (6-mer frequency, TF over GST control)"
same,binding signal,ERG,"1.21 fold enrichment (6-mer frequency, TF over GST control)"
same,binding signal,ELF1,"1.21 fold enrichment (6-mer frequency, TF over GST control)"
same,binding signal,EHF,"1.34 fold enrichment (6-mer frequency, TF over GST control)"
same,binding signal,SPI1,"1.2 fold enrichment (6-mer frequency, TF over GST control)"
same,binding signal,SPIB,"1.22 fold enrichment (6-mer frequency, TF over GST control)"
same,binding signal,ELK3,"1.14 fold enrichment (6-mer frequency, TF over GST control)"
CAATCT,binding signal,FLI1,"1.24 fold enrichment (6-mer frequency, TF over GST control)"
same,binding signal,ELK1,"1.18 fold enrichment (6-mer frequency, TF over GST control)"
same,binding signal,GABPA,"1.18 fold enrichment (6-mer frequency, TF over GST control)"
same,binding signal,ERG,"1.13 fold enrichment (6-mer frequency, TF over GST control)"
same,binding signal,ELF1,"1.22 fold enrichment (6-mer frequency, TF over GST control)"
same,binding signal,EHF,"1.17 fold enrichment (6-mer frequency, TF over GST control)"
same,binding signal,SPI1,"1.26 fold enrichment (6-mer frequency, TF over GST control)"
same,binding signal,SPIB,"1.23 fold enrichment (6-mer frequency, TF over GST control)"
same,binding signal,ELK3,"1.14 fold enrichment (6-mer frequency, TF over GST control)"
TATAAT,binding signal,FLI1,"1.14 fold enrichment (6-mer frequency, TF over GST control)"
same,binding signal,ELK1,"1.24 fold enrichment (6-mer frequency, TF over GST control)"
same,binding signal,GABPA,"1.12 fold enrichment (6-mer frequency, TF over GST control)"
same,binding signal,ERG,"1.07 fold enrichment (6-mer frequency, TF over GST control)"
same,binding signal,ELF1,"1.18 fold enrichment (6-mer frequency, TF over GST control)"
same,binding signal,EHF,"1.18 fold enrichment (6-mer frequency, TF over GST control)"
same,binding signal,SPI1,"1.15 fold enrichment (6-mer frequency, TF over GST control)"
same,binding signal,SPIB,"1.15 fold enrichment (6-mer frequency, TF over GST control)"
same,binding signal,ELK3,"1.22 fold enrichment (6-mer frequency, TF over GST control)"
AAAACG,binding signal,FLI1,"1.13 fold enrichment (6-mer frequency, TF over GST control)"
same,binding signal,ELK1,"1.19 fold enrichment (6-mer frequency, TF over GST control)"
same,binding signal,GABPA,"1.14 fold enrichment (6-mer frequency, TF over GST control)"
same,binding signal,ERG,"1.21 fold enrichment (6-mer frequency, TF over GST control)"
same,binding signal,ELF1,"1.16 fold enrichment (6-mer frequency, TF over GST control)"
same,binding signal,EHF,"1.17 fold enrichment (6-mer frequency, TF over GST control)"
same,binding signal,SPI1,"1.43 fold enrichment (6-mer frequency, TF over GST control)"
same,binding signal,SPIB,"1.11 fold enrichment (6-mer frequency, TF over GST control)"
same,binding signal,ELK3,"1.14 fold enrichment (6-mer frequency, TF over GST control)"
ACTCTG,binding signal,FLI1,"1.28 fold enrichment (6-mer frequency, TF over GST control)"
same,binding signal,ELK1,"1.23 fold enrichment (6-mer frequency, TF over GST control)"
same,binding signal,GABPA,"1.38 fold enrichment (6-mer frequency, TF over GST control)"
same,binding signal,ERG,"1.24 fold enrichment (6-mer frequency, TF over GST control)"
same,binding signal,ELF1,"1.37 fold enrichment (6-mer frequency, TF over GST control)"
same,binding signal,EHF,"1.33 fold enrichment (6-mer frequency, TF over GST control)"
same,binding signal,SPI1,"1.26 fold enrichment (6-mer frequency, TF over GST control)"
same,binding signal,SPIB,"1.21 fold enrichment (6-mer frequency, TF over GST control)"
same,binding signal,ELK3,"1.14 fold enrichment (6-mer frequency, TF over GST control)"
TTCATT,binding signal,FLI1,"1.25 fold enrichment (6-mer frequency, TF over GST control)"
same,binding signal,ELK1,"1.19 fold enrichment (6-mer frequency, TF over GST control)"
same,binding signal,GABPA,"1.16 fold enrichment (6-mer frequency, TF over GST control)"
same,binding signal,ERG,"1.2 fold enrichment (6-mer frequency, TF over GST control)"
same,binding signal,ELF1,"1.24 fold enrichment (6-mer frequency, TF over GST control)"
same,binding signal,EHF,"1.21 fold enrichment (6-mer frequency, TF over GST control)"
same,binding signal,SPI1,"1.21 fold enrichment (6-mer frequency, TF over GST control)"
same,binding signal,SPIB,"1.22 fold enrichment (6-mer frequency, TF over GST control)"
same,binding signal,ELK3,"1.23 fold enrichment (6-mer frequency, TF over GST control)"
CTCCTA,binding signal,FLI1,"1.47 fold enrichment (6-mer frequency, TF over GST control)"
same,binding signal,ELK1,"1.19 fold enrichment (6-mer frequency, TF over GST control)"
same,binding signal,GABPA,"1.38 fold enrichment (6-mer frequency, TF over GST control)"
same,binding signal,ERG,"1.22 fold enrichment (6-mer frequency, TF over GST control)"
same,binding signal,ELF1,"1.24 fold enrichment (6-mer frequency, TF over GST control)"
same,binding signal,EHF,"1.25 fold enrichment (6-mer frequency, TF over GST control)"
same,binding signal,SPI1,"1.46 fold enrichment (6-mer frequency, TF over GST control)"
same,binding signal,SPIB,"1.4 fold enrichment (6-mer frequency, TF over GST control)"
same,binding signal,ELK3,"1.24 fold enrichment (6-mer frequency, TF over GST control)"
ATGACA,binding signal,FLI1,"1.34 fold enrichment (6-mer frequency, TF over GST control)"
same,binding signal,ELK1,"1.32 fold enrichment (6-mer frequency, TF over GST control)"
same,binding signal,GABPA,"1.45 fold enrichment (6-mer frequency, TF over GST control)"
same,binding signal,ERG,"1.32 fold enrichment (6-mer frequency, TF over GST control)"
same,binding signal,ELF1,"1.39 fold enrichment (6-mer frequency, TF over GST control)"
same,binding signal,EHF,"1.32 fold enrichment (6-mer frequency, TF over GST control)"
same,binding signal,SPI1,"1.29 fold enrichment (6-mer frequency, TF over GST control)"
same,binding signal,SPIB,"1.32 fold enrichment (6-mer frequency, TF over GST control)"
same,binding signal,ELK3,"1.3 fold enrichment (6-mer frequency, TF over GST control)"
